Laboratory results taken from PubChem BioAssay AID1159580 (chemical genetic matrix, 2015).
Several values for one entry are separate records, joined by “and”; a condition that tells them apart may be missing. Equal entries are not always repeated. The campaign covered roughly 5,500 compounds. About 2,000 (36%) were called active. Inconclusive results (about 18%) are left out. Cut-off read from the data, not from the text of the source: active = normalized growth mostly below about 0.91 (no sharp cut-off); inconclusive = no clear call, values can overlap the other calls; inactive = mostly above about 0.92. This is one part of the list. Where a SMILES comes first, the peptide text is derived from it. [ ]: non-standard residue; d: D form. Orn = NCCC[CH](N)C(=O)O

Experiment: chemical genetic growth profiling, strain panel (AID 1159580);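 note: tested at 20 µM; growth read once vehicle control cultures reached saturation at 30 °C; 1 = growth at the plate median or of vehicle wells; lower values mean less growth of the strain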
Settings: S. cerevisiae deletion strains, growth OD

Measured: normalized growth

CC(C)CC1NC(=O)C(CCCN)NC(=O)C(C(C)C)NC(=O)C2CCCN2C(=O)C(Cc2ccccc2)NC(=O)C(CC(C)C)NC(=O)C(CCCN)NC(=O)C(C(C)C)NC(=O)C2CCCN2C(=O)C(Cc2ccccc2)NC1=O (stereo unspecified) (cyclo(FPV[Orn]LFPV[Orn]L); configuration not given here)
inactive: locus YAL013W, strain DEP1, active compounds read low 1.01 | locus YAL021C, strain ccr4, active compounds read low 0.995 | locus YAL026C, strain drs2, active compounds read low 0.911 | locus YAL030W, strain snc1, active compounds read low 1.03 | locus YBL061C, strain skt5, active compounds read low 1.02 | locus YBR009C, strain hhf1, active compounds read low 1.01 | locus YBR021W, strain FUR4, active compounds read low 0.931 | locus YBR023C, strain chs3, active compounds read low 1.01 | locus YBR171W, strain sec66, active compounds read low 1.07 | locus YBR229C, strain ROT2, active compounds read low 1.01 | locus YBR231C, strain swc5, active compounds read low 0.934 | locus YBR279W, strain paf1, active compounds read low 1.02 | locus YCL011C, strain gbp2, active compounds read low 1.02 | locus YCL016C, strain dcc1, active compounds read low 1 | locus YCL029C, strain bik1, active compounds read low 0.986 | locus YCL061C, strain MRC1, active compounds read low 1.03 | locus YCL069W, strain vba3, active compounds read low 1.03 | locus YCR088W, strain abp1, active compounds read low 1.03 | locus YDL005C, strain med2, active compounds read low 1.02 | locus YDL035C, strain GPR1, active compounds read low 0.992 | locus YDL040C, strain nat1, active compounds read low 1.02 | locus YDL074C, strain BRE1, active compounds read low 0.964 | locus YDL101C, strain DUN1, active compounds read low 1 | locus YDL134C, strain PPH21, active compounds read low 1.01 | locus YDR001C, strain nth1, active compounds read low 1.03 | locus YDR069C, strain doa4, active compounds read low 0.905 | locus YDR101C, strain arx1, active compounds read low 0.998 | locus YDR150W, strain NUM1, active compounds read low 1.02 | locus YDR159W, strain sac3, active compounds read low 1.02 | locus YDR162C, strain NBP2, active compounds read low 1.01 | locus YDR297W, strain sur2, active compounds read low 1.03 | locus YDR318W, strain mcm21, active compounds read low 1.01 | locus YDR334W, strain swr1, active compounds read low 1.02 | locus YDR335W, strain msn5, active compounds read low 1.05 | locus YDR388W, active compounds read low 0.989 | locus YDR392W, strain spt3, active compounds read low 0.963 | locus YDR502C, strain sam2, active compounds read low 0.997 | locus YEL003W, strain gim4, active compounds read low 1.01 | locus YEL037C, strain rad23, active compounds read low 1.04 | locus YEL061C, strain CIN8 (second series), active compounds read low 1.04 | locus YEL061C, strain CIN8, active compounds read low 1.02 | locus YER015W, strain faa2, active compounds read low 1.01 | locus YER016W, strain bim1, active compounds read low 1.03 | locus YER110C, active compounds read low 0.987 | locus YER111C, strain swi4, active compounds read low 1.05 | locus YER155C, strain BEM2, active compounds read low 0.991 | locus YER167W, strain BCK2, active compounds read low 1.02 | locus YFR010W, strain ubp6, active compounds read low 1.01 | locus YGL078C, strain dbp3, active compounds read low 0.993 | locus YGL167C, strain pmr1, active compounds read low 1.04 | locus YGL173C, strain kem1, active compounds read low 1.02 | locus YGL227W, strain vid30, active compounds read low 1.05 | locus YGL240W, strain doc1, active compounds read low 0.992 | locus YGL248W, strain PDE1, active compounds read low 1.01 | locus YGL253W, strain hxk2, active compounds read low 1.03 | locus YGR078C, strain PAC10, active compounds read low 1.07 | locus YGR135W, strain pre9, active compounds read low 0.981 | locus YGR229C, strain SMI1, active compounds read low 0.844 | locus YGR252W, strain gcn5, active compounds read low 0.924 | locus YHR013C, strain ard1, active compounds read low 1.1 | locus YHR027C, strain rpn1, active compounds read low 1.05 | locus YHR030C, strain SLT2, active compounds read low 1 and 0.948 | locus YHR079C, strain IRE1 (second series), active compounds read low 1.01 | locus YHR079C, strain IRE1, active compounds read low 0.993 | locus YHR094C, strain hxt1, active compounds read low 1.01 | locus YHR129C, strain ARP1, active compounds read low 1.02 | locus YHR142W, strain chs7, active compounds read low 1.02 | locus YIL066C, strain RNR3, active compounds read low 0.999 | locus YIL125W, strain kgd1, active compounds read low 1 | locus YIR030C, strain dcg1, active compounds read low 1 | locus YJL092W, strain hpr5, active compounds read low 1.04 | locus YJL095W, strain BCK1 (second series), active compounds read low 1.02 | locus YJL095W, strain BCK1, active compounds read low 0.965 and 0.972 | locus YJL115W, strain asf1, active compounds read low 1.07 | locus YJL129C, strain trk1, active compounds read low 1.01 | locus YJL134W, strain LCB3, active compounds read low 1.01 | locus YJL154C, strain vps35, active compounds read low 1.01 | locus YJL164C, strain tpk1, active compounds read low 1.03 | locus YJL166W, strain qcr8, active compounds read low 1.02 | locus YJL168C, strain set2, active compounds read low 1 | locus YJL187C, strain SWE1 (second series), active compounds read low 0.992 | locus YJL187C, strain SWE1, active compounds read low 1.04 | locus YJR043C, strain POL32, active compounds read low 0.983 | locus YJR066W, strain TOR1, active compounds read low 0.935 | locus YJR075W, strain HOC1, active compounds read low 1.01
active: locus YDL185W, strain tfp1, active compounds read low 0.249 | locus YDL192W, strain arf1, active compounds read low 0.104 | locus YDR137W, strain rgp1, active compounds read low 0.307 | locus YDR195W, strain ref2 0.363 | locus YER155C, strain BEM2 (second series), active compounds read low 0.775 | locus YIL073C, strain SPO22, active compounds read low 1.52 [resistant]
